Consider 65 compounds from ChEMBL document CHEMBL4513216, “Probing the Open Global Health Chemical Diversity Library for Multistage-Active Starting Points for Next-Generation Antimalarials” (ACS Infect Dis, 2020).

Each structure is given as a SMILES string. Among all 65,000 compounds or so, about 2,100 (3.2%) showed an effect of 50% or more. The median lay at about -52%. What follows is part of a selection rich in strong results, with near analogues and random picks from the rest.

In this experiment the test system is Plasmodium falciparum. In words: Screen against P. falciparum Asexual Blood Stage (ABS), at 5uM. Format: functional, Dd2. Particulars: tested at 5 uM.
As for `COc1ccccc1C1(NCc2c(C)nc3c(C)cccn23)CCCC1`, the INHIBITION is given as 89.2%.
The figure for `Cc1nnc([C@@H]2C[C@H]3CN(C4CCC4)C[C@H]3O2)[nH]1` is -81.6%.
Consider `OC[C@H]1CN2CCN(c3ccccn3)C[C@@H]2[C@@H]1c1ccccc1`, for which the INHIBITION amounted to -11.3%.
For `Cc1ccccc1CN1CCCC1c1cccc(Nc2nccs2)n1` (stereo not given), the INHIBITION is on record as 84.8%.
The figure for `O=S1(=O)CCC(n2cc(C3=CCN(CCn4cccc4)CC3)cn2)C1` (stereo not given) is -22.4%.
For `Cc1nn(CCNC(C)Cn2cncn2)c(C)c1Cl` (stereo not given), the INHIBITION was found to be -44.7%.
Turning to `COc1ccc(C(=O)C2CCCN(Cc3cccc(F)c3)C2)c(OC)c1` (stereo not given), the INHIBITION worked out at 23.9%.
`CS(=O)(=O)CCCNC1(c2ccc(Br)cc2)CCC1`: the INHIBITION was 78.5%.
For `COc1cccc(CN(C)C(C)c2ccco2)c1OCCn1ccnc1` (stereo not given), the INHIBITION is given as 71.8%.
With `CCOc1ccccc1CNCC1CCN(CC(C)O)CC1` (stereo not given) the figure was 75.9%; with `CC[C@@H]1N(CC2CC2)CCC[C@]12CCC(=O)N2`, -57.5%; with `CC(Cn1ccnc1)NCc1ccc2nonc2c1` (stereo not given), -108%.
For `COc1cc(CNC(C)Cn2cccn2)cc(Cl)c1OC` (stereo not given), the INHIBITION was -35.2%.
For the compound `Cc1noc(C)c1CN1C[C@H](OCC2CC2)[C@H]2COC[C@H]21`, the INHIBITION is listed as -54.7%.
With `Cc1c(C2SCC(=O)Nc3c2c(O)nn3C2CCCC2)cnn1C` (stereo not given) the figure was -70.4%.
The figure for `COc1cc(OC)c(C2SCC(=O)Nc3n[nH]cc32)cc1OC` (stereo not given) is -189%; for `O=C1N(CCc2ccccc2)CCCC1(O)CNCc1ccc(F)cc1` (stereo not given) it is 78.1%.
With `CC1CN(Cc2ccccc2)CCCN1CCNS(C)(=O)=O` (stereo not given) the figure was 71.7%.
With `CCO[C@@H]1CC[C@H]2[C@H]1OCCN2Cc1ccoc1`, the INHIBITION was -43.3%.
With `Cc1cc(CN2CC[C@H]3C[C@H](c4nccs4)O[C@@H]3C2)no1` the figure was -108%; with `CC1(C)CC(N(Cc2cccnc2)Cc2cccc(F)c2)CC(C)(C)N1`, 76.6%.
The figure for `O=C1CC2(CCN(Cc3cccnc3)C2)CN1c1cncnc1` (stereo not given) is -101%; for `O=C(CCc1cscn1)N1CCC(C(=O)O)(c2ccccc2)CC1` it is -11.5%.
The figure for `CCN(CC)S(=O)(=O)N1C[C@@H](c2ccccc2)[C@H]2[C@H]1CCCCCN2C` is 71.7%; for `O=S(=O)(NCC(c1ccsc1)N1CCCCCC1)c1cccs1` (stereo not given) it is 85.5%; for `CC(Cn1cccn1)NCC(=O)N(C)Cc1ccsc1` (stereo not given) it is -27.7%.
As to `CCCN1C(=O)C2(CCCCC2)NC1c1cn(C)c(=O)n(C)c1=O` (stereo not given), the INHIBITION was -5.44%.
The figure for `O=C(Nc1ccc(Cl)cn1)c1cncc(C2CCNCC2)n1` is 70%; for `Cc1cc(C)c(CNc2ncnc3c2cnn3C)c(=O)[nH]1` it is -55.6%.
For `Cc1cc(N2CCOC(c3ccccn3)C2)nc(N)n1` (stereo not given), the INHIBITION is recorded as 75.1%.
With `Cc1nc(CC(=O)N2CCN(C)CC2c2ccccc2)cs1` (stereo not given) the figure was -76.9%; with `O=C1OCCC1N1CCN(C(=O)Cc2ccccc2Cl)CC1` (stereo not given), -47.5%; with `COc1ccc(F)c(CN2CCCC(O)(CNC3CCCCC3)C2=O)c1` (stereo not given), 70.3%.
The figure for `Cc1ccc(CN(CCCn2ccnc2)Cc2c(F)cccc2F)s1` is 81.5%; for `CSCc1cc(F)ccc1CNCc1cccc(O)c1` it is 72.6%.
The figure for `Cn1cc(C2=CCN(CCCOc3ccc(C(N)=O)cc3)CC2)cn1` is -64.5%.
For `COCC(=O)NC[C@H]1C[C@@H]2CCN1C[C@@H]2CN1CCc2ccccc2C1`, the INHIBITION was determined as -27.5%.
Turning to `CC(Cn1cccn1)NCc1nc(-c2ccsc2)no1` (stereo not given), the INHIBITION was -40%.
Take `Cc1ccc([C@]2(O)CC[C@H]3CN(Cc4ccccc4F)C[C@H]32)nc1`: the INHIBITION turned out to be 20.6%.
With `CCOCCCNC(=O)c1cn(C(C)(C)C)c2ncccc12` the figure was -151%.
With `CCc1cc(CNCc2ccccc2N(C)C2CCN(C)CC2)on1` the figure was 74.5%; with `O=C(c1cc2ccccc2[nH]c1=O)N1CCC2(CCCNC2)C1` (stereo not given), -49.9%.
As to `Cc1cc(C)n(C2CN(CC(O)c3cc(F)ccc3F)C2)n1` (stereo not given), the INHIBITION stood at 84.7%.
In the case of `c1cncc(CN2CCN3C[C@H](Oc4cncnc4)C[C@H]3C2)c1`, the INHIBITION is on record as -155%.
The figure for `NC(=O)CN1CCCN(C(=O)Cc2ccc3c(c2)OCCO3)CC1` is -57.5%; for `Cc1cccn2cc(CC(=O)N(CCN(C)C)CC3CCCO3)nc12` (stereo not given) it is -84.6%.
The figure for `COC(=O)N1CCC(Nc2ccc(C#N)c(Cl)c2)C1` (stereo not given) is 22.4%; for `CN[C@@H]1CCC[C@@H](Oc2ccccc2Oc2ccc(C)cc2)[C@@H]1O` it is 90.3%; for `Cc1cccc(CN2C[C@@H]3OCCN(C)[C@@H]3C2)n1` it is -14.4%.
The figure for `CCCN1CCN(C(=O)c2ccnc(N)c2)[C@H]2CS(=O)(=O)C[C@H]21` is -88.3%; for `Cc1cccc(CN2C[C@H]3CCC[C@@]3(COCc3csc(C)n3)C2)n1` it is 82%; for `CCc1ccccc1OCCNCCc1c[nH]cn1` it is 71.2%.
Regarding `COCC(=O)NC(C)Cc1ccc(Br)cc1` (stereo not given), the INHIBITION stood at 17.4%.
For `Cc1noc(C)c1CN1CCCC2(CCN(C(=O)CC3CC3)C2)C1` (stereo not given), the INHIBITION is -16.5%.
Regarding `CC(Cc1c(F)cccc1F)NC(=O)Nc1cnn(CC(N)=O)c1` (stereo not given), the INHIBITION is on record as -77.1%.
Consider `COc1ccccc1CCN1CCCC(CN(C)Cc2ccc(C)o2)C1` (stereo not given), for which the INHIBITION is 87.8%.
With `Cc1cc(C)nc(-n2nc(C)c3c2NC(=O)CSC3c2cnn(C)c2)n1` (stereo not given) the figure was -48.5%; with `NCC1(c2cccc(C(F)(F)F)c2)CCC1`, 26.1%; with `CN(C)C(=O)COC[C@@]12CCC[C@@H]1CNC2`, -23.4%.
The figure for `Cc1ccc(-c2ccnc3cc(CC(=O)N4CCN(C)CC4)nn23)cc1` is -116%.
As for `Cc1nc(C2(NCC(=O)NC(=O)NCc3cccs3)CCCCC2)no1`, the INHIBITION was -111%.
For the compound `CN(C)[C@@H]1CN(C(=O)Cc2ccsc2)[C@@H]2CCCO[C@H]12`, the INHIBITION was found to be 32.7%.
With `NCC1[C@H]2CN(Cc3cccc(Cl)c3)C[C@@H]12` (stereo not given in full) the figure was 83.8%; with `CC1COC2(CCN(C(=O)c3ncoc3C(C)C)CC2)O1` (stereo not given), -69.9%; with `Cc1c(NC(=O)NC2CN3CCC2CC3)cccc1C(=O)N1CCCC1` (stereo not given), -83.7%.
